Shown are actives, neighbours in structure and some others; about 3.4% of the full set was active somewhere.
Tau fluor counter – counter-screen for tau fibril formation inhibitors. Potency, µM (top dose mostly 57.7 µM), for inactives: top-dose activity change, negative = decrease. 0.93% of 280,000 active. tau K18 P301L Alexa594 fluorescence, heparin fibrillization; also: nearly all actives have a fitted effect of over 55% in size
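Human tau K18 P301L (15 uM unlabeled, 0.24 uM Alexa 594-labeled) in 100 mM sodium acetate pH 7 with 20 uM heparin, 6 hr at 37 C. ThT 30 uM added, 1 hr ambient; Alexa 594 FP and total fluorescence read at 555/632 nm.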
KDM4E inh – inhibitors of human JMJD2E histone demethylase; 1.6% of 230,000 active; B2RXH2; AID 2147; Potency, µM (top dose mostly 57.1 µM), inactives show top-dose activity change, negative = inhibition, hits mostly inhibitors; JMJD2E catalytic domain, FDH-coupled NADH fluorescence (FDH is formaldehyde dehydrogenase);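 also: 0% = wells with enzyme and -100% = buffer wells without enzyme; nearly all actives have a fitted effect of over 50% in size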
Target sequence (B2RXH2 1-337 limits assumed): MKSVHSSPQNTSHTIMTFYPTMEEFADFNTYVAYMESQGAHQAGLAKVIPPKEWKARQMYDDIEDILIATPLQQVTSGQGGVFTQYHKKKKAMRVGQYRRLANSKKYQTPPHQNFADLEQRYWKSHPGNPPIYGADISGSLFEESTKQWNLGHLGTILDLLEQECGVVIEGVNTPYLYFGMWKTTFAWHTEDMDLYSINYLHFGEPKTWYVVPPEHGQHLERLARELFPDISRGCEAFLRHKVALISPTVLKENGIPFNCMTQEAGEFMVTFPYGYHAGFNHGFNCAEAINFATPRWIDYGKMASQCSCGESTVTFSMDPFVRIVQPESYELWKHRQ
Tau FP inhib – blocks human tau fibril formation measured by polarization | AID 1468 | P10636 | K18 P301L tau heparin fibrillization, Alexa594 FP, 6 h | 0.39% of 280,000 active | Potency, µM (titrated, usually from 57.7 µM), inactives show top-dose activity, negative = inhibition, most hits filed as inhibitors; also: nearly all actives have a fitted effect of over 55% in size
Target sequence (P10636 561-689 P618L limits assumed): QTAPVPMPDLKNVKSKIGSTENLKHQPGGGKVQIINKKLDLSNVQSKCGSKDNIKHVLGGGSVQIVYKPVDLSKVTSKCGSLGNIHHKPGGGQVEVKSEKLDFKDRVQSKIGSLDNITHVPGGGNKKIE
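K18 P301L tau (15 uM unlabeled/0.24 uM Alexa 594-labeled, final) + compound + heparin 20 uM final; 100 mM NaOAc pH 7; 6 hr 37 C; ThT 30 uM final added, 1 hr RT; FP ex 555/em 632 nm.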
RGS12 GoLoco inh – blocks human Gai1 binding to RGS12 GoLoco peptide, red readout; Gai1:RGS12 GoLoco peptide FP, rhodamine, 10 min; Potency, µM (top dose mostly 61.6 µM), for the others: at the top dose activity, negative = inhibition, actives largely listed as inhibitors; 0.44% of 230,000 active; active = well fitted inhibition curve with a large enough effect, not every such curve was filed as active; inactive = no such curve, though single readings can be large or run the other way; also: nearly all actives have a fitted effect of over 30% in size
Tau fibril ThT – inhibitors of human tau fibril formation, thioflavin T binding; Potency, µM (series often up to 57.4 µM), for inactives: at the top dose activity, negative = inhibition, hits mostly inhibitors; recombinant tau K18 P301L (four-repeat tau fragment), heparin-induced fibrillization, ThT fluorescence; AID 1460; 2.1% of 270,000 active; also: nearly all actives have a fitted effect of over 55% in size
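Recombinant human tau K18 fragment […] carrying P301L, 15 uM unlabeled plus 0.24 uM Alexa 594-labeled, was fibrillized with 20 uM heparin in 100 mM sodium acetate pH 7 for 6 hr at 37 C; 30 uM ThT fluorescence read after 1 hr.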
Starred values were filed as active, the others as inactive; u = inconclusive; x = no result shown; [ ] = dose if it differs, or a comment. Unless noted, calls follow the shape of the dose curve; as a rule, active = well fitted curve in the direction sought with a large enough effect; inconclusive = small, poorly fitted or top-dose-only effect, or another doubt; inactive = no such curve, though single readings can be large; an effect the other way counts as inactive or inconclusive. Unless noted, % is scaled to controls: 0 for no effect and ±100 for the full control effect; potency is read from the fitted curve at half-maximal effect.

SMILES	Tau fluor counter	KDM4E inh	Tau FP inhib	RGS12 GoLoco inh	Tau fibril ThT
COC(=O)C(N)CS (stereo not drawn)	-25%	-2%	u	-43%	18µM*
Cc1ccc(C(=O)Nc2onc3c2CCCC3)cc1	-17%	x	-17%	x	-13%
Nc1ccc(N=Nc2ccccc2)c(N)c1	x	x	x	6%	x
O=C1c2cccc3cccc(c23)C(=O)N1OS(=O)(=O)c1ccc(Cl)cc1	-9%	u	-12%	-14%	-7%
COc1ccc(-c2ccc(NS(=O)(=O)c3ccc(OC)c(OC)c3)cc2)nn1	u	x	3%	x	u
CCN(CC)c1ccc2cc(/C(N)=N/NC(=O)c3cccs3)c(=O)oc2c1	-4%	-1%	-7%	58%	0.79µM*
COc1cccc(-n2c(=O)c3sc4ccccc4c3n(CC(=O)Nc3cccc(Cl)c3)c2=O)c1	u	x	22µM*	x	12%
O=[N+]([O-])c1ccc(NC(=S)NCCc2ccc(Cl)cc2)cc1	7.9µM*[quencher]	-4%	13µM*	-1%	u
S=C(Nc1ccc(Cl)cc1)c1nc2ccccc2[nH]1	-16%	u	14%	-7%	u
CSc1nc(=S)cc(C)[nH]1	-23%	u	u	5.6µM*	u
O=C(Cn1c(=O)n(CCc2c[nH]c3ccccc23)c(=O)c2cccnc21)Nc1ccccc1F	u	-4%	5%	10%	-3%
COc1cccc(CNC(=O)CN2N=C(c3ccc(C)cc3)CCC2=O)c1	-4%	x	-3%	x	4%
CCN(c1ccccc1)S(=O)(=O)c1ccc(Cl)c(NC(=O)COC(=O)c2cc(O)c3ccccc3c2O)c1	8.9µM*[quencher]	8.9µM*	u	0%	11µM*
Cc1ccc(C(=O)ONc2ccc(N=O)cc2)cc1	-12%	3%	-3%	-4%	-27%
Cc1ccc(NC(=O)C2CCCN2S(=O)(=O)c2ccc3nc(-c4ccccc4)[nH]c3c2)cc1C (stereo not drawn)	32µM*[quencher]	x	u	x	-15%
CCOc1ccc(NC(=O)Nc2ccc3nsnc3c2)cc1	13µM*[quencher]	-8%	16%	3%	14µM*
CC(C)Cn1c(=O)c2sccc2n2c(CCCC(=O)Nc3ccc(Cl)cc3)nnc12	-23%	x	-3%	x	2%
Cc1cc(=O)c2cc(C(=O)Nc3ccc(F)cc3)ccc2[nH]1	7%	x	1%	x	10%
Cc1ccccc1NC(=O)Cn1c(=O)n(CCC(=O)NCc2ccc3c(c2)OCO3)c(=O)c2sccc21	-6%	x	u	x	1%
Cc1nc(-c2ccc(O)c(O)c2)cs1	-28%	16µM*	0%	-8%	u
O=C1C(NS(=O)(=O)c2cccs2)=C(N2CCN(c3ccccc3)CC2)C(=O)c2ccccc21	u	-25%	u	-5%	6.3µM*
Cc1c(C(=O)N2CCOCC2)oc2c1-c1nn(CC(=O)NCc3cccc(Cl)c3)cc1CC2	-7%	x	3%	x	-7%
Cc1nc2sc(C(=O)Nc3ccc(F)cc3)c(N)c2c(-c2ccc(Br)cc2)c1C(=O)Nc1ccc(Cl)cc1	-26%	x	u	x	-13%
O=C(CSc1n[nH]c(=O)[nH]c1=O)N/N=C/c1ccccc1O	0%	14µM*	-15%	-1%	-1%
CCOc1ccc(C(=O)Nc2nnc(SCc3cc(=O)n4ccccc4n3)s2)cc1	-2%	x	-1%	x	-16%
SMILES	Tau fluor counter	KDM4E inh	Tau FP inhib	RGS12 GoLoco inh	Tau fibril ThT
CC(C)c1ccc(NC(=O)CN2C(=O)COc3ccc(S(=O)(=O)N4CCCCC4)cc32)cc1	-9%	x	u	x	14%
S=c1[nH]c2ccccc2s1	-7%	20µM*	-1%	-8%	-13%
Cc1nc2nc(SCC(=O)N(C)Cc3ccccc3)nn2c(C)c1Cc1ccccc1Cl	-17%	x	1%	x	u
Nc1ccc(S(=O)(=O)c2cccc(N)c2)cc1	-3%	-9%	6%	2%	-12%
CC1CCC/C(=C\Nc2ccc(O)cc2)C1=O (stereo not drawn)	u	u	u	28µM*	18µM*
Cc1cc(/C=C2\SC(=S)NC2=O)c(C)n1-c1ccc(O)cc1	22µM*[quencher]	u	11%	35%	7.9µM*
Cc1c(Br)c(O)c(Br)c2sc(=O)oc12	u	32µM*	u	-23%	11µM*
CCOC(=O)c1c(C)oc2c1c(CN1CCN(C(=O)OCC)CC1)c(O)c1ccccc12	u	25µM*	u	-6%	u
CCOC(=O)C1=C(O)/C(=C/c2ccc(-c3ccccc3C(=O)O)o2)SC1=Nc1ccc(C)cc1	-6%	-5%	2%	7%	-13%
Cc1ccc(NCCC(=O)c2cccc([N+](=O)[O-])c2)c(C)c1	16µM*[quencher]	4%	u	-6%	u
Cc1ccc(CN(C(=O)COc2ccccc2[N+](=O)[O-])c2ccccn2)o1	5%	x	2%	x	9%
Cc1cccc(NCCC(=O)c2ccc([N+](=O)[O-])cc2)c1C	8.9µM*[quencher]	-1%	2%	6%	u
COc1ccc(-c2cn3c(n2)sc2cc(C(=O)NC4CCCc5ccccc54)ccc23)cc1 (stereo not drawn)	7%	x	-7%	x	10%
Cc1cc(OC(C)C(=O)N(Cc2ccc(N(C)C)cc2)Cc2ccco2)ccc1Cl (stereo not drawn)	-25%	x	11%	x	-15%
Nc1ccccc1SC1CC(=O)N(c2ccc(Cl)c(Cl)c2)C1=O (stereo not drawn)	u	2%	28µM*	8%	5%
O=C(N/N=C/c1c[nH]c2ccccc12)C1CC1c1ccccc1 (stereo not drawn)	14µM*[quencher]	-8%	4%	x	u
COc1cccc(C=Nc2ccc3c(c2)OCCO3)c1O	-9%	-6%	0%	9%	u
CCN(CC)c1ccc(/C=N/NC(=O)c2ccc3nc[nH]c3c2)cc1	u	u	7%	-1%	2.8µM*
Cc1ccc(N=Nc2c(O)c3ccccc3[nH]c2=O)c(S(=O)(=O)N(C)C)c1	-14%	12%	9%	5%[14.2 µM]	u
CCN1C(=O)c2ccccc2S(=O)c2ccc(C(=O)N3CCN(c4ccc(F)cc4)CC3)cc21 (stereo not drawn)	-17%	x	5%	x	-15%
CC1(C)CC(=O)C2=C(C1)NC1=C(C(=O)c3ccccc31)C2c1cc([N+](=O)[O-])ccc1O (stereo not drawn)	16µM*[quencher]	-8%	7%	7%	14µM*
COc1ccccc1/C=C/C1=NC(=C\C=C/c2ccccc2)/C(=O)O1	-10%	0%	-7%	9%	11µM*
COCCn1ccc2c(OCC(=O)Nc3cccc(OC)c3)cccc2c1=O	-2%	x	-11%	x	-9%
Cc1ccc(C(=O)/C=C/Nc2cccc([N+](=O)[O-])c2)o1	u	-7%	1%	-15%	14µM*
